Source: PubChem BioAssay (NCI)
This is part of a sample that, as a whole, favours compounds with a hit. Of some 83,000 tested, about 20% had one in any assay.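 96-well plates, one dose, 48 hours. Percent growth reported; active if below 10.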 Unmarked numbers belong to inactive results. Calls of active or inactive are those of the source.

Each compound was assayed on IGROV1 ovarian (assay: NCI-60 one-dose screen, 48 h (100 = growth as untreated, 0 = no growth, -100 = all killed)). Conditions: 10 µM unless noted.
Experimental: Growth inhibition of the IGROV1 human tumor cell line is measured as a screen for anti-cancer activity. Cells are grown in 96 well plates and exposed to the test compound for 48 hours. Compounds are tested at a single concentration, which is 10^-5 M for most compounds. The reported endpoint is percent growth (GI% or GIPRCNT), where numbers from 0 - 100% represent growth inhibition, and numbers from -100% - 0 represent cell death. For example, a value of 40 represents 60% growth inhibition. A value of 0 means no net growth occurred over the course of the experiment. A value of -40 indicates 40% of cells at the beginning of the experiment died by the end of the experiment. A value of -100 means all cells are dead at the end of the experiment.
NCI-60 Human Tumor Cell Lines Screen was performed using the standard one-dose NCI protocol, which is described in more detail at https://dtp.cancer.gov/discovery_development/nci-60/default.htm.
Compounds with GIPRCNT values below 10 were considered active. Activity score was based on GIPRCNT using the following formula: […]
Score is 0 for GIPRCNT values of 100 or above, 50 for GIPRCNT values of 0, and 100 for GIPRCNT values of -100.
With `Cc1ccc2c(c1)C(=O)/C(=C/c1ccc(OCC(=O)c3ccccc3)cc1)O2` the growth was 75.9%.
With `COC(=O)C12C3C(=O)N(c4ccc(OC)cc4)C(=O)C3C(c3cn(-c4ccccc4)nc3C)N1[C@H](c1cn(-c3ccccc3)nc1C)[C@@H]1C(=O)N(c3ccc(OC)cc3)C(=O)[C@@H]12` (stereo not given in full) the growth was 107%.
With `CN1CCN(Cc2ccc(NC(=O)c3cncc(C#Cc4cnc(N)c5cccnc45)c3)cc2C(F)(F)F)CC1` the growth was 7.64% (active).
`O=C(Nc1nc(-c2ccccc2)cc(-c2ccc(Cl)cc2)n1)c1ccncc1` was tested, and the growth was 95.3%.
In the case of `COc1cc(NCCCCN=C(N)NC(N)=NC(C)C)c2ncccc2c1`, the growth is reported as -31.9% (active).
Work on `COCCCN=C(N)c1ccc(NC(=O)c2ccc(C(=O)Nc3ccc(C(N)=NCCCOC)cc3)cc2)cc1` yielded a growth of 120%.
`CC1=C(NCCN2CCCC2)C(=O)c2c(OCc3ccc(C(F)(F)F)cc3)cccc2C1=O` was tested, and the growth was 89.1%.
In the case of `C[C@H](CCC(=O)O)[C@H]1CC[C@H]2[C@@H]3CC[C@@H]4/C(=C\c5ccco5)C(=O)/C(=C\c5ccco5)C[C@]4(C)[C@H]3CC[C@]12C`, the growth is reported as 93%.
Compound `O=S(=O)(Nc1ccc(Cl)cc1Cl)c1ccc(-c2cnc(C3CC3)o2)cc1` has a growth of 29.2%.
`Nc1nc(SCc2ccccc2)c2ncn(C3CCCC3)c2n1` showed a growth of 98.1%.
`CCN(CC)CC(C)(C)C(=O)/C=C/c1ccccc1` was tested, and the growth was 74.1%.
Compound `CCCCCC(=O)Oc1ccc(/C(=C(\C)c2ccccc2)c2ccc(OCCN(CC)CC)cc2)cc1` has a growth of 75.9%.
In the case of `Cn1cc(-c2csc(-c3cn(C)c4ncccc34)n2)c2ccccc21`, the growth is reported as 42.8%.
`O=[N+]([O-])c1cccc(-c2nc3sccn3c2-c2ccnc(NCCCNS(=O)(=O)c3ccc(Br)cc3)n2)c1` was tested, and the growth was 41.6%.
In the case of `O=C1NC(=O)C(CC(=O)n2c(-c3ccccc3)nc3ccccc32)C(=O)N1`, the growth is reported as 93.3%.
`Oc1ccccc1N=Cc1c(O)ccc2ccccc12` showed a growth of 58.9%.
`O=C1Nc2ccc(Br)cc2C12CC(c1ccccc1)=NN2` (stereo not given) was tested, and the growth was 52.6%.
In the case of `O=C(/C=C/c1ccc(B(O)O)cc1)/C=C/c1ccc(B(O)O)cc1`, the growth is reported as -73.3% (active).
`CCN(CC)CC(O)CNc1c2ccc([N+](=O)[O-])cc2nc2cc(OC)c(OC)cc12` (stereo not given) was tested, and the growth was -39.9% (active).
For `CCCCCC(=O)N(CCCC)CCCC`, the growth was 113%.
With `N#Cc1c2c(nc3n[nH]c(N)c13)CCCC2` the growth was 109%.
`CCCCNc1ccc2c3c1cccc3c(=O)n1c3ccccc3nc21` gave a growth of 41.8%.
Compound `Cc1cc(Nc2nc(N3CCNCC3)nc3ccccc23)n[nH]1` has a growth of 85.1%.
For `COc1cccc2c1C(=O)c1c(O)c3c(c(O)c1C2=O)C[C@@](O)(/C(C)=N/NC(=O)c1ccc(Cl)cc1)C[C@@H]3OC1CC(N)C(O)C(C)O1` (stereo not given in full), the growth was -21.8% (active).
`O=C1C[C@H](N2C(=O)c3ccccc3S2(=O)=O)C2CO[C@@H]1O2` gave a growth of 103%.
`CC1(C)CC(=O)C(c2c(-c3ccccc3)[nH]c3[nH]c(=S)[nH]c(=O)c23)=C(O)C1` showed a growth of 132%.
With `O=C(CN1CCOCC1)Nc1ccc(Cn2nnc3c2C(=O)c2nnn(Cc4ccc(NC(=O)CN5CCOCC5)cc4)c2C3=O)cc1` the growth was -41.4% (active).
In the case of `Cc1ccc2c(c1)O/C(=C\c1cccc(OCC(=O)c3ccccc3)c1)C2=O`, the growth is reported as 95.5%.
`CC/C=C\C[C@H](F)C/C=C1/C(=O)C=C[C@@H]1C/C=C\CCCC(=O)O` was tested, and the growth was 65.4%.
In the case of `N#Cc1c(N)nc(N)nc1Nc1ccc(Br)cc1`, the growth is reported as 47%.
Work on `Nc1cc(O)cc2cccnc12` yielded a growth of 53.4%.
Compound `COC(=S)SCN(CSC(=S)OC)c1ccc(Cl)cc1` has a growth of 95.4%.
For `COc1cnc2c(c1)C(=O)c1c-2n(CCCBr)c(=O)c2cc([N+](=O)[O-])ccc12`, the growth was 2.21% (active).
`Cc1cc(Nc2nc(N3CCN(C)CC3)nc3ccccc23)n[nH]1` gave a growth of 35.6%.
`NS(=O)(=O)N(c1cc(C(F)(F)F)cc(C(F)(F)F)c1)C1CCN(Cc2ccc(F)cc2)CC1` gave a growth of 61.9%.
`CCCN(CCC)CN(CCC)CCC` was tested, and the growth was 111%.
With `C=C1C(=O)O[C@H]2[C@H]1CC/C(Cn1cc(Cc3c[nH]c4ccccc34)nn1)=C\CC[C@@]1(C)O[C@@H]21` the growth was 40.2%.
Work on `COc1cc(C2CC(=O)Nc3c2c(C)nn3-c2nc3ccccc3[nH]2)cc(OC)c1OC` (stereo not given) yielded a growth of 85.1%.
`NC(CC(=O)O)C(=O)OCc1ccccc1` (stereo not given) showed a growth of 105%.
`CCOC(=O)c1c2c(n3ccc(NC(=O)CCN4CCOCC4)cc13)C(=O)c1ncccc1C2=O` showed a growth of 31.3%.
